# High-throughput results: PubChem BioAssay, The Scripps Research Institute Molecular Screening Center
# In the library only some 3.5% were active in any assay of this set; here they are far more common.
# MITF inh – MITF inhibitors, primary screen, biochemical, AlphaScreen, human; inhibition, % at 2.6 µM; Microphthalmia-associated transcription factor (Homo sapiens), O75030; AlphaScreen MITF homodimerization, bead proximity signal; 650,000 compounds, 0.91% hits; AID 1259374, 2018; in the data active = inhibition above about 50%;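 note: 0% = vehicle wells with protein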
# TEAD-YAP inh – TEAD-YAP interaction inhibition, primary screen, TEAD-YAP interaction inhibitor project, luminescence, HEK-TIYL cells; TEAD-Gal4/YAP UAS-luciferase luminescence; inhibition, % at 9.12 µM; 640,000 compounds, 1.4% hits; in the data active = inhibition above about 32%;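 note: 0% = median of test compound wells and 100% = reference inhibitor wells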
# FBW7 activator – FBW7 E3 ligase activators, primary screen, biochemical, AlphaScreen, human | F-box/WD repeat-containing protein 7 (Homo sapiens), Q969H0 | AlphaScreen FBW7–phospho-cyclin E peptide binding, activator screen | normalized activity (activation), % at 26.1 µM | 650,000 compounds, 0.13% hits; in the data active = normalized activity above about 1.9%;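 note: purified mutant Fbw7 with reduced substrate affinity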
# GPR151 ag – activators of human GPR151, primary screen, cell-based, PathHunter beta-arrestin, luminescence; G-protein coupled receptor 151 (Homo sapiens), Q8TDV0; PathHunter beta-arrestin GPR151 cells; activation, % at 11.2 µM; 650,000 compounds, 1% hits; AID 1508602, 2020; in the data active = activation above about 4.9%;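 note: 0% = median of compound wells and 100% = cells with positive control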
# Target sequence (Q8TDV0 whole entry, looked up): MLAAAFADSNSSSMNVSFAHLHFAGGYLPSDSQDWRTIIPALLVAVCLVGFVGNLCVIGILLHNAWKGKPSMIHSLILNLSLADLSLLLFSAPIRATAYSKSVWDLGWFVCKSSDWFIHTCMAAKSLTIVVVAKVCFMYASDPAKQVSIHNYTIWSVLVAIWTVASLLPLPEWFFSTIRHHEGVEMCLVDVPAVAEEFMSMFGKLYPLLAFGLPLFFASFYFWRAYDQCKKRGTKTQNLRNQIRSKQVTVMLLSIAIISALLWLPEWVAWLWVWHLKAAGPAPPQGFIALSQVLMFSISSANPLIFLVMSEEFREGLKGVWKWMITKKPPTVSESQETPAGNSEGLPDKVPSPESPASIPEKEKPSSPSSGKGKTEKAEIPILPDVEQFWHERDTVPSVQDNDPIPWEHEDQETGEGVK
# Numbers without * were called inactive; . = no result given.
SMILES,MITF inh,TEAD-YAP inh,FBW7 activator,GPR151 ag
C=C1C(=O)OC23C1CCC(C)C2CCC1(C)OC13 (stereo not drawn),-6,61*,0,1
CC(=O)Nc1ccccc1CCCC(=O)O,6,3,0,1
O=C1NC(=O)N(Cc2ccco2)C(=O)/C1=C\c1ccc(-c2ccc(C(=O)O)cc2)o1,52*,-2,0,-1
CC(C)=CCN1CCNC(=O)C1CC(=O)NC1CCCCCCC1 (stereo not drawn),-13,0,0,0
COC(=O)Nc1nc2ccc(S(=O)c3ccccc3)cc2[nH]1 (stereo not drawn),8,.,0,1
Cc1ccc(NC(=O)COc2ccccc2C)c(Br)c1,1,-27,0,0
Fc1ccc(C(c2nnnn2Cc2ccco2)N2CCN(c3ccccc3F)CC2)cc1 (stereo not drawn),-5,-1,0,1
CCOC(=O)/C(C(N)=O)=C(\O)C(=O)/C=C(\O)c1ccc(C)cc1,0,-5,0,1
Cc1ccc(NS(=O)(=O)CCOc2ccccc2)cc1F,3,39*,1,-2
Oc1c(C(c2ccc(F)cc2)N2CCCC2)ccc2cccnc12 (stereo not drawn),11,80*,-2,-1
Cc1nnc2n1CCN(C(=O)c1cccc(C(F)(F)F)c1)CC2,8,0,0,1
O=C1N(c2ccccc2)C[C@@H]2C[C@@H](c3cc4ccccc4o3)N3CCC[C@@]123,1,65*,0,-1
CCN(CC)C(=O)C(=O)Nc1ccc(Cl)cc1Cl,11,-8,1,0
FC(F)(F)C1=Nc2cc(Cl)c(Cl)cc2N=C(c2cccs2)C1,-6,37*,0,0
CCOC(=O)C1=C(C)NC2=C(C(=O)CC(C)(C)C2)C1c1cccc(OC)c1O (stereo not drawn),4,11,1.9*,-1
COc1ccc(CC(=O)N2CC(=O)Nc3ccccc32)cc1OC,7,25,0,0
CN=c1scc(-c2cccs2)n1/N=C/c1ccccc1O,4,95*,0,-5
Cc1no[n+]([O-])c1COc1ccccc1C=C1C(=O)NC(=O)NC1=O,13,-3,0,1
COc1cc(S(=O)(=O)NCc2ccncc2)ccc1Cl,17,40*,0,3
CN1CCN(C(c2ccncc2)c2ccc3cccnc3c2O)CC1 (stereo not drawn),70*,18,0,2
CC1=C(C(=O)OCCc2ccccc2)C(c2ccc(Cl)cc2Cl)C2=C(CC(C)(C)CC2=O)N1 (stereo not drawn),19,-1,2.1*,2
COc1ccccc1C1CC(c2ccc(Br)cc2)=NN1C(=O)CCCC(=O)O (stereo not drawn),8,-4,0,1
NC(=O)c1ncsc1Nc1ccnc(Nc2ccc(N3CCOCC3)cc2)c1,20,21,0,3
O=C(O)CS(=O)(=O)Cc1cccc(F)c1,21,6,0,0
CCOC(=O)C1=C(C)N(c2ccc(OCC)cc2)C(=O)/C1=C\c1ccc(C)cc1,7,1,0,2
SMILES,MITF inh,TEAD-YAP inh,FBW7 activator,GPR151 ag
CCCN1CCC2(CC1)NC(=O)N(CC(=O)Nc1ccc(F)cc1F)C2=O,0,-10,0,-1
O=Cc1ccc(OCC(=O)Nc2ccc(F)cc2)c(Br)c1,6,-9,0,-1
Fc1cc(-c2ccnc(Nc3cccc(CN4CCOCC4)c3)n2)cc(N2CCOCC2)c1,3,53*,0,-1
COc1ccc(C2CC(=O)C3=C(C2)NC(C)=C(C(=O)OC(C)C)C3c2ccccc2F)cc1OC (stereo not drawn),11,43*,0,0
CCN(CC)C(c1cccc(OC)c1OC)c1c(O)[nH]c(=S)[nH]c1=O (stereo not drawn),-1,-3,0,1
O=C(Cc1ccc(F)cc1)N/N=C/c1c(O)n(-c2ccccc2Cl)c(=O)c2ccccc12,19,60*,-1,-2
CCC(CC)C(=O)Nc1cccc(C(=O)Nc2ccc3c(c2)OCCO3)c1,9,-66,0,1
CN(C)/C=C1/C(=O)N(c2nc3ccccc3s2)N=C1c1ccccc1,0,5,0,0
CCOc1ccc(Nc2nc(-c3ccc(OC)c(OC)c3)c(CC(=O)O)s2)cc1,0,34*,0,1
O=C1CS/C(=C/c2nc(-c3ccc(Cl)cc3)cs2)N1,2,-41,1,-1
Oc1ccc(O)c(Cc2nc3ccccc3s2)c1,2,53*,0,4
Cc1ccc(N2NC(=O)/C(=C/c3ccc(C)c([N+](=O)[O-])c3)C2=O)cc1,-6,-15,0,0
Cc1cc(C(=O)COC(=O)c2cccs2)c(C)n1Cc1cccs1,14,53*,0,-1
O=C(Nc1ccc(-c2ccc(NC(=O)c3ccccc3Cl)cc2)cc1)c1ccccc1Cl,-4,5,0,0
Cc1cccc(NC(c2ccc3c(c2)OCO3)c2ccc3cccnc3c2O)n1 (stereo not drawn),15,80*,0,0
CS(=O)(=O)Nc1cccc(-c2cnc3ccc(NCCCO)nn23)c1,-5,58*,0,1
Clc1ccccc1-c1cnn2c(NCCc3cccnc3)ccnc12,-2,65*,0,2
Cc1nnsc1C(=O)NCc1ccccc1Cl,-2,5,0,0
COc1cc(C)c(/C=C2/C(=O)NC(=O)N(Cc3ccco3)C2=O)c(OC)c1,64*,9,0,-1
CC(C)N(C(=O)N1CCC(NC(=O)c2cccc(F)c2)CC1)C(C)C,18,-6,0,0
CCC(=O)Nc1cccc(-c2nc3c(ccc4ccccc43)o2)c1,-2,-55,0,0
O=C(Nc1ccc(Br)cc1)c1ccc(F)c(S(=O)(=O)N2CCCc3ccccc32)c1,-6,46*,0,-1
CCCN(CCO)Cc1ccc(Cl)c(Cl)c1,16,7,0,2
Cc1cc(NC(=O)c2ccc(N3CCCCS3(=O)=O)cc2)ccc1Br,20,10,0,0
COc1ccc(CCn2c(C)cc(C(=O)CSc3nnc(C)s3)c2C)cc1,-2,4,0,0
CCOC(=O)N1CCN(Cc2ccc(OC)c(Br)c2)CC1,2,-5,0,-1
O=C(NCc1ccccc1)c1ccc2c(=O)n(CCc3c[nH]c4ccccc34)c(=S)[nH]c2c1,10,-1,0,0
CN(C)C(=O)c1ccc(S(=O)(=O)NCc2ccncc2)cc1,7,37*,0,0
COc1ccc(CN2CCCC(N3CCN(c4ccccc4OC)CC3)C2)cc1O (stereo not drawn),-2,-1,0,1
